High-throughput results: PubChem, National Center for Advancing Translational Sciences (NCATS)
NPC1 promoter act: qHTS Assay for NPC1 Promoter Activators; Huh7 NPC1 promoter luciferase reporter, 24 h; Potency, µM (highest dose often 9.22 µM), for the others: at the top dose activation, hits mostly activators; 320,000 tested, 2.4% active; AID 485313, 2010; also: % of control where 0% means no effect; nearly all actives have a fitted effect of over 60% in size
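In 1536-well qHTS, Huh7 cells harboring an NPC1 promoter–luciferase construct received compound for 24 h; activation was quantified by luminescence following luciferase reagent addition.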
ELG1 DNA repair: qHTS screen for small molecules that inhibit ELG1-dependent DNA repair in human embryonic kidney (HEK293T) cells expressing luciferase-tagged ELG1; HEK293T ELG1-luciferase reporter, luminescence, 16 h; DNA damage induced by 5-fluorouridine; Potency, µM (top dose mostly 46.1 µM), without a hit: at the top dose activity change, negative = inhibition, hits mostly inhibitors; 330,000 tested, 2.3% active; also: % is scaled to controls: 0 for no effect and ±100 for the full control effect; nearly all actives have a fitted effect of over 55% in size
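In this reporter screen, reduction of luminescence relative to DMSO vehicle indicated activity. Compounds and 5-fluorouridine were added together to 2,000 cells per well, incubated for 16 hr at 37 °C, then developed with ONE-Glo.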
ELG1 genotox: qHTS screen for small molecules that induce genotoxicity in human embryonic kidney (HEK293T) cells expressing luciferase-tagged ELG1 | HEK293T ELG1-luciferase reporter, luminescence, 16 h | Potency, µM (series often up to 46 µM), without a hit: top-dose activity change, positive = activation, actives largely listed as activators | 330,000 tested, 1.3% active; also: % of control where 0% means no effect; nearly all actives have a fitted effect of over 60% in size
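Step 1: seed 2,000 HEK293T ELG1-luciferase cells per well. Step 2: add compound or DMSO, incubate 16 hr at 37 °C. Step 3: ONE-Glo, 30 min at room temperature, read luminescence.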
Rab9 promoter act: qHTS Assay for Rab9 Promoter Activators. AID 485297, 2010. Huh7 Rab9 promoter-luciferase reporter, luminescence, 24 h. Potency, µM (series often up to 9.22 µM), without a hit: at the highest dose activation, negative = inhibition, usual class: activators. 320,000 tested, 2.8% active; also: % of control where 0% means no effect; nearly all actives have a fitted effect of over 60% in size
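Rab9 promoter-driven luciferase in stably transfected Huh7 cells; 1500 cells/well rested 2 h, exposed to compound in DMSO for 24 h at 37 °C, 5% CO2. Luminescence read 10 min after adding luciferase reagent at ambient temperature.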
SMN2 splice up: qHTS Assay for Enhancers of SMN2 Splice Variant Expression; HEK293 SMN2-luciferase splicing reporter, luminescence, 30-36 h; Potency, µM (series often up to 46.1 µM), for the others: top-dose activity change, positive = activation, most hits filed as activators; 210,000 tested, 2.8% active; also: % of control where 0% means no effect; nearly all actives have a fitted effect of over 55% in size
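HEK293 cells carry an SMN2 […]–luciferase reporter in which exon 7 inclusion puts luciferase in frame. Cells were plated 10-12 h before compound addition, then incubated 30-36 h at 37C. ONE-Glo luminescence was read; sodium butyrate at 4.5 mM final served as control.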
FLuc modulator: qHTS profiling assay for firefly luciferase inhibitor/activator using purifed enzyme and Km concentrations of substrates (counterscreen for miR-21 project) | 360,000 tested, 6.9% active | Potency, µM (doses to about 57.5 µM), without a hit: at the top dose activity change, negative = inhibition, hits mostly inhibitors | Luciferin 4-monooxygenase (Photinus pyralis), P08659 | purified FLuc, Km substrates, luminescence inhibition;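 also: plate controls were vehicle for no effect and reference inhibitor for full effect; nearly all actives have a fitted effect of over 55% in size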
Target sequence (P08659 whole entry, looked up): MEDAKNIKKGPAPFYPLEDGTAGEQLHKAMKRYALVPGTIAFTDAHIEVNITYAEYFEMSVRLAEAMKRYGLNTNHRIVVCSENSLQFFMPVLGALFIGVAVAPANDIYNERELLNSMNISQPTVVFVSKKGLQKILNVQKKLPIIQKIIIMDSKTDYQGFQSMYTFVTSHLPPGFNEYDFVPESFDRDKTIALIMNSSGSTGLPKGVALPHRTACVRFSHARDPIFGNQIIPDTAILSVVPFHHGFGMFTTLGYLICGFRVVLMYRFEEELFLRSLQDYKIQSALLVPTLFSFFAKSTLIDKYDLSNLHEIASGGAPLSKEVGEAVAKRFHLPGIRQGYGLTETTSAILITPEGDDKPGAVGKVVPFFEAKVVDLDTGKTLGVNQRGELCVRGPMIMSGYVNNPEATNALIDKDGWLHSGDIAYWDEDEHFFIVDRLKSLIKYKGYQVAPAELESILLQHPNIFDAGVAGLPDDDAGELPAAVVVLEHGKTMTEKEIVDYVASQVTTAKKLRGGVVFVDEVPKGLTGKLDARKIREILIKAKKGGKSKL
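Biochemical qHTS of compounds, final roughly 60 µM downward over six points, against 10 nM purified firefly luciferase using Km concentrations of substrates (10 uM D-luciferin, 10 uM ATP) in Tris acetate pH 7.5 buffer; luminescence output.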
* marks the source's active call; other numbers are inactive results; ? = inconclusive; . = no result given; [ ] = remark or other dose. Most compounds without a hit are left out; they make up all but 9.2% or so of the library. Calls follow the shape of the dose curve; as a rule, active = well fitted curve in the direction sought with a large enough effect; inconclusive = small, poorly fitted or top-dose-only effect, or another doubt; inactive = no such curve, though single readings can be large; an effect the other way counts as inactive or inconclusive. Potency is read from the fitted curve at half-maximal effect.

SMILES | NPC1 promoter act | ELG1 DNA repair | ELG1 genotox | Rab9 promoter act | SMN2 splice up | FLuc modulator
O=C(CSc1nc(=O)n(CCN2CCOCC2)c2c1CCC2)Nc1cccc(Cl)c1 | . | . | . | . | . | -2.6%
CCCCC(=O)/C=C/n1c(=S)oc2ccccc21 | -18.6% | ? | -10.7% | -35.2% | -6.5%[1.84 µM] | 2.39µM*
O=C(NCCCc1ccccc1)c1cnc2n(c1=O)CCS2 | ? | ? | 20.7% | ? | 17.8µM* | ?
Cc1ccc(C(=O)CSc2ccc(-c3ccncc3)nn2)cc1 | -12.7% | ? | -7.0% | -10.3% | -9.7% | -3.0%
Clc1ccc(/C=N/c2c(-c3ccco3)nc3ccccn23)cc1 | 28.2% | 0.0% | ? | ? | -7.3% | 15.1µM*
CCOC(=O)N/N=C/c1c(C)nn(-c2ccccc2Cl)c1Cl | ? | ? | ? | ? | 12.6µM* | 9.53µM*
O=C(CSc1nnc(-c2ccco2)n1Cc1ccccc1)OC1CCCCC1 | ? | ? | ? | 3.16µM* | ? | 9.53µM*
COc1ccccc1C(=O)Nc1ccc2c(c1)nc(CCNC(=O)c1ccccc1)n2C | -19.0% | ? | -10.0% | 1.7% | . | 15.1µM*
C=CCn1c(SCC(N)=O)nnc1-c1ccccc1O | -1.1% | -6.6% | -5.8% | 10.7% | . | -1.1%
COc1ccc2nc(NC(=O)c3ccc([N+](=O)[O-])o3)sc2c1 | ? | ? | 20.9% | 2.82µM* | . | 2.13µM*
CC(Oc1ccc2c(-c3ccccc3)cc(=O)oc2c1)C(=O)O (stereo not given) | -1.1% | 0.5% | -3.4% | 11.6% | 10.8% | -16.7%
COc1ccc(-c2nnc3c4ccccc4c(C)nn23)cc1 | ? | ? | ? | ? | ? | 15.1µM*
CCC(=O)NC(=S)Nc1cccc(NC(=O)c2ccco2)c1 | 9.1% | -3.2% | -5.3% | 3.0% | 7.6% | -18.2%
COc1ccc(-c2nc3nc(C)cc(=O)n3[nH]2)cc1 | -2.9% | 12.5% | 2.6% | 17.8% | 0.7% | 16.9µM*
CCOC(=O)c1nn(-c2ccc([N+](=O)[O-])cc2)cc1O | -1.7% | ? | 8.5% | -4.8% | . | ?
CCOC(=O)c1cccc(NC(=O)CCc2c(C)nc3cc(-c4ccc(Cl)cc4)nn3c2C)c1 | . | . | . | . | -21.0% | 12µM*
Cc1ccc(Cn2cnc3c(cnn3C(C)(C)C)c2=O)cc1 | -4.8% | 16.4µM* | -12.2% | 1.1% | . | -18.5%
Cc1ccc(F)c(Cn2cnc3c(cnn3C(C)(C)C)c2=O)c1Cl | 0.8% | ? | -2.5% | -1.2% | . | ?
COc1ccc2[nH]c(=O)c(CN(Cc3cccs3)C(=S)NCC3CCCO3)cc2c1 (stereo not given) | 0.0% | 23.1µM* | -10.0% | -5.1% | . | 0.0%
COC(=O)c1ccccc1NC(=O)c1cc(=O)c2ccc(C)c(C)c2o1 | . | . | . | . | 1.2% | -1.1%
Cc1cccc(OCCSc2nc(-c3cccs3)nc3cc(=O)[nH]n23)c1 | . | . | . | . | . | 15.1µM*
O=C(Nc1ccccc1Cl)N1CCC2(CC1)Oc1ccccc1C(=O)N2Cc1ccc(F)cc1 | . | . | . | . | . | -7.3%
CC(=O)N1CCN(C(=O)c2ccccc2NS(=O)(=O)c2ccc(F)cc2)CC1 | -0.6% | 12.7% | -0.6% | 1.1% | . | 3.4%
CNC(=O)c1cccc(NC(=O)c2cc(-c3ccccc3)nc3c2cnn3C(C)C)c1 | -1.1% | 7.94µM* | -4.1% | -7.2% | . | -12.2%
